# Only some compounds are listed: those with a hit (about 0.93% of all), similar ones and a draw of the others.
# CDC25B-CDK2 inh: human CDC25B-CDK2/CyclinA binding inhibition | P30305+P24941 | hit rate 0.72% among 94,000 | z-score (concentration not given with the values) | HTRF CDC25B-CDK2/CyclinA binding, anti-His/anti-Flag; active compounds read high; in the data active means z-score above about 3.2
# HIV TAR-Tat: HIV-1 TAR-Tat binding disruption; HIV-1 TAR RNA, Tat peptide displacement FRET; active compounds read high; AID 1259389; z-score (test concentration not listed); hit rate 0.6% among 100,000; active means z-score of 3 or more in at least 2 runs
# * = called active by the depositor; nt = no result shown; ! = a repeat was not active.
SMILES,CDC25B-CDK2 inh,HIV TAR-Tat
C=CCc1ccc(OCCOc2ccc(/C=C3\SC(=S)N(CC)C3=O)cc2OCC)c(OC)c1,-5.3,nt
O=C(CCS(=O)(=O)c1ccc(F)cc1)Nc1nc(-c2cccs2)cs1,nt,1.6
COc1cccc(-c2nc(-c3cccs3)c(-c3cccs3)[nH]2)c1,-1.6,nt
CN(C)CCCn1c(C2CC(=O)N(c3ccc(F)cc3)C2)nc2ccccc21 (stereo unspecified),-0.99,-1
CCOc1cc(CNc2ccc3[nH]c(=O)[nH]c3c2)cc(Br)c1OC,6.1*,-0.04
O=C(Nc1cccc2nsnc12)c1nc(-n2cnnc2)ccc1Br,nt,2.5
COc1ccc(C(=O)CSc2ncnc3c2nnn3-c2ccc(OC)cc2)cc1,-0.28,2.9
COc1cc(OC)c(NC(=O)C(C)Sc2nnc(-c3ccoc3C)o2)cc1Cl (stereo unspecified),-0.34,1.7
O=C(c1ccccc1)N1c2ncnn2C2(CCCCC2)[C@@H]2CCCC[C@@H]21,-1.4,2.8
O=c1cc2nc(-c3ccco3)nc(SCc3cc(=O)n4nc(C5CCCCC5)sc4n3)n2[nH]1,nt,3.3*
CCC(=O)N1c2ccc(C)cc2C(=C2SC(C(=O)OC)=C(C(=O)OC)S2)C(=S)C1(C)C,0.15,1
Cc1cc(C2CCCN2S(=O)(=O)c2cccc3nsnc23)no1 (stereo unspecified),nt,2.9
O=C1C=C(NCc2ccco2)CC(c2ccccc2)C1 (stereo unspecified),-1.2,0.24
Nc1c(C(=O)NCc2cccs2)nnn1-c1ccccc1,-0.99,nt
Cc1cc2c(cc3c(=O)n(CC(=O)N4CCCCC4C)ncn32)s1 (stereo unspecified),-0.71,nt
O=C(NCc1nnc(SCC(=O)N2CCc3ccccc32)n1-c1ccc(F)cc1)c1ccco1,-0.15,2.7
NC[C@H](O)c1ccc(O)c(O)c1,5.9*,27*
COc1ccc(-c2noc(CN3CCCCC3)n2)cc1OC,-0.8,2
CCCCNC(=O)c1cc2c(=O)n3ccccc3nc2n1C,nt,5*
Cc1cccc(NS(=O)(=O)c2ccc(/C=C/c3onc(C)c3[N+](=O)[O-])s2)c1,nt,1.4
Cc1cc2c3c(c1)C1C=CCC1C(C(=O)O)N3CC1CC=CC21 (stereo unspecified),-1.2,nt
Cc1nn(-c2nc3ccccc3o2)c2c1C(c1cccc(Br)c1)CC(=O)N2 (stereo unspecified),nt,-0.11
Cc1nc(-c2nnc(NC(=O)Nc3ccc(C)c(C)c3)o2)c(C)s1,-2.4,-0.69
CC(Cc1ccc(O)c(O)c1)C(C)Cc1ccc(O)c(O)c1 (stereo unspecified),nt,6.2*
COc1ccc(NC2CCCCC2NS(=O)(=O)c2ccccc2)cc1 (stereo unspecified),-2.5,3.1
SMILES,CDC25B-CDK2 inh,HIV TAR-Tat
Cc1ccc(-c2ccccc2)n1-c1cccc2cccnc12,-2.5,-1.6
N#CC1=C2SCN(c3ccccc3)CN2C(=O)CC1c1cccs1 (stereo unspecified),17*,-0.09
Cc1oc2ccc(NS(=O)(=O)c3ccc(F)cc3)cc2c1C(=O)O,0.13,1.7
CCC1CCCCN1S(=O)(=O)c1ccc2[nH]c(=O)ccc2c1 (stereo unspecified),nt,6.5*
O=C(O)c1ccc2c(c1)[C@@H]1C=CC[C@@H]1[C@H](c1ccccn1)N2,6*,nt
CCCOC(=O)c1cc(O)c(O)c(O)c1,nt,26*
N#CC1=C2SCN(Cc3ccco3)CN2C(=O)CC1c1cccs1 (stereo unspecified),2.5,1.2
CC1(C)CC(=O)c2c(oc3ccc(NS(=O)(=O)c4ccc(Br)cc4)cc23)C1,-0.39,-0.3
O=C1c2cc([N+](=O)[O-])ccc2-c2ccc([N+](=O)[O-])cc21,0.65,nt
CCCNC(=O)c1cc([N+](=O)[O-])cc2c1-c1ccc([N+](=O)[O-])cc1C2=O,16*,nt
O=C(C1CCN(S(=O)(=O)c2cccnc2)CC1)N1CCOCC1,nt,1.6
CCN(CC)C(=O)CSc1nc2nc(C)cc(C)c2c(=O)[nH]1,0.19,nt
Cc1nc(N)sc1-c1csc(Nc2cccc(Cl)c2C)n1,9.4*,-3.7
O=C(O)c1ccc2c(c1)C1C=CCC1C(c1ccc(F)cc1)N2 (stereo unspecified),0.41,10*
Cn1c(=O)c2conc2c2c(=O)n(-c3ccccc3)c(=O)n(-c3ccccc3)c21,-1.8,nt
CSc1ccc(-c2nc3c(c(SCC(N)=O)n2)Cc2cc(C)ccc2O3)cc1,-0.43,1.5
N#CC1=C2SCN(c3ccc(F)cc3)CN2C(=O)CC1c1cccc(Br)c1 (stereo unspecified),3.3*,-1.8
O=C1NC(=S)N/C1=C/c1ccc(-c2cc(C(=O)O)ccc2Cl)o1,3.6*,nt
NC(=O)CN1C(=O)C(O)(CC(=O)c2ccc(F)cc2)c2ccccc21 (stereo unspecified),16*,-0.04
CCc1nn(CC(=O)NCc2ccc3c(c2)OCO3)c(=O)c2cc3sccc3n12,-1.8,-0.27
O=C1c2[nH]nc(-c3ccccc3O)c2C(c2cccc(Oc3ccccc3)c2)N1CCCO (stereo unspecified),-0.7,1.6
CCc1nnc2c(NCc3ccccc3Cl)nc3ccccc3n12,-0.84,2.4
O=C(O)/C(=C/c1cccc([N+](=O)[O-])c1)c1ccccc1,-1,nt
Cc1cc(=O)[nH]c(Nc2nc3ccccc3[nH]2)n1,0.02,nt
Cc1cc(C)cc(NC(=O)CSc2nc(-c3ccccc3)nc3cc(=O)[nH]n23)c1,nt,0.65
SMILES,CDC25B-CDK2 inh,HIV TAR-Tat
Cn1c(C(=O)N2CCN(c3ccccc3)CC2)c(N2CCCC2=O)c2cc(F)ccc21,nt,0.41
O=C(O)C1=CC(=C(c2ccc(O)c(C(=O)O)c2)c2ccc(O)c(C(=O)O)c2)C=CC1=O,11*,nt
CCOc1ccc2ncc(S(=O)(=O)c3ccccc3)c(N3CCCCC3)c2c1,-0.61,-0.35
CNC(=S)Nc1ccc(F)cc1,-1.5,nt
CN(CCCNC(=O)C1CCN(c2nnc(-n3cccc3)s2)CC1)C1CCCCC1,-1.6,0.64
O=C(O)c1ccccc1C(=O)Nc1ccc2c(c1)C(=O)c1ccccc1C2=O,7.8*,nt
CCC(=O)N1c2ccccc2CC1C(=O)NC(C)C (stereo unspecified),nt,1.5
O=C(Nc1ccc(F)cc1)N1CCC(CN2CCc3ccccc3C2)CC1,nt,0.18
Cc1c(NC(=O)Nc2ccccc2Cl)sc2nc3n(c(=O)c12)CCC(C)CC3 (stereo unspecified),-2.5,0.25
C[C@H](Cc1ccc(O)c(O)c1)[C@@H](C)Cc1ccc(O)c(O)c1,-0.68,nt
CCOc1cccc(-c2nc3c(c(=O)[nH]2)Cc2cccc(OCC)c2O3)c1O,0.25,7.2*
Cc1nn(-c2ccc3nnc(C)n3n2)c2c1C(c1ccccc1OC(C)C)CC(=O)N2 (stereo unspecified),nt,0.18
CNC(=O)c1cc2n(n1)CC(C)(C(=O)NC1CCCC1)N(C)C2=O (stereo unspecified),nt,-0.47
Cc1cc2c(NC(=O)Nc3ccc(C(C)(C)C)cc3)cccc2nn1,-2,nt
COc1ccc(CCn2c(C)c3c(C)nn4cc(-c5ccc(C)o5)cc4c3c2C)cc1OC,8,35*
CC(C)c1ccc(C2CC(=O)N3CN(Cc4ccccc4)CSC3=C2C#N)cc1 (stereo unspecified),5*,0.39
Cn1c(SCC(=O)Nc2ccc3[nH]c(=O)[nH]c3c2)nnc1-c1ccccc1,-0.17,0.78

# Screens deposited in PubChem BioAssay by Center for Chemical Genomics, University of Michigan.
